The results in this text go back to article PMC4336329 (PLoS ONE, 2015).

Hit rate of the full screen: of about 310,000 compounds, about 14,000 (4.5%) showed an effect of 50% or more. The effect is printed as a negative number. Many of the other results were omitted from the sample, so strong results are more common in it than they were.
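Note: peak tail current of the secondary pulse compared with the same well before compound.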

In this assay the target is human ether-à-go-go-related gene (hERG) potassium channel (human, UniProt Q12809). The assay is described as follows: primary screen, population patch clamp on CHO cells stably expressing hERG; higher = less effect of the substance.
Chain of human ether-à-go-go-related gene (hERG) potassium channel (Q12809 whole entry, looked up): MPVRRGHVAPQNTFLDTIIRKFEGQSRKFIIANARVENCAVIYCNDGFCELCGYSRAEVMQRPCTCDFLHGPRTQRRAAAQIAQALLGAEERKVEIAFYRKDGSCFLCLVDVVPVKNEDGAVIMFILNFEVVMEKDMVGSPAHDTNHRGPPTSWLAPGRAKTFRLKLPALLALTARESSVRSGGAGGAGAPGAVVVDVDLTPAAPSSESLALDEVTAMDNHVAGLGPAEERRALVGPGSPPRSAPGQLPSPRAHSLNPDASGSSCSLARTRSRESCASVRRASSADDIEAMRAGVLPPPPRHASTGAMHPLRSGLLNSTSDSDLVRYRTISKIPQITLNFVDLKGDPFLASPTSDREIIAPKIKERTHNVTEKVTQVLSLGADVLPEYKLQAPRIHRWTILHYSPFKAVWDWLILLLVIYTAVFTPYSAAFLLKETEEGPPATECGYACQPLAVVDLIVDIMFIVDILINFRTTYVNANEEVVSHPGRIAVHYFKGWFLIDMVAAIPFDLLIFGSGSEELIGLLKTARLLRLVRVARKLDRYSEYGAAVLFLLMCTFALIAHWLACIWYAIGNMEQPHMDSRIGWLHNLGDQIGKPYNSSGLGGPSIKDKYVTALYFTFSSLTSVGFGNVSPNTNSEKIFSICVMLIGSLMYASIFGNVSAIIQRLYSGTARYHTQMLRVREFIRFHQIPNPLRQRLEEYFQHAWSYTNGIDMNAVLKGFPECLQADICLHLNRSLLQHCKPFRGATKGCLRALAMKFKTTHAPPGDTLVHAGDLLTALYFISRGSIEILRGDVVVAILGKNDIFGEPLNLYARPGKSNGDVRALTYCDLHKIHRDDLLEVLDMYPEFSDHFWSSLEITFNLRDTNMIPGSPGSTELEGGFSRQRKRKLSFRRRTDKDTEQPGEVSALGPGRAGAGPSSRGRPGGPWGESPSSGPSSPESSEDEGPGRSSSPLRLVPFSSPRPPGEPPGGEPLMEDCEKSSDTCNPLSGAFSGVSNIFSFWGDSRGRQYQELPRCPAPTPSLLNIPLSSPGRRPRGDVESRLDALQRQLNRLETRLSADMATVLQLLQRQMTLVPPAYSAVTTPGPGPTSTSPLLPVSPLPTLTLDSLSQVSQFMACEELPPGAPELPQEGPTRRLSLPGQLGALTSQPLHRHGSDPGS
Take `CCOc1ccccc1N(C)C(=O)c1sc2ncn(CC(=O)N3CCCCC3C)c(=O)c2c1C` (stereo not shown): the “hERG current change (%, negative = inhibition) at 10uM” value was determined as 6.44%.
To `CCCn1c(=N)n(CC(O)COc2ccc(C)cc2)c2ccccc21.Cl` (stereo not shown) belongs -89%; to `CC(Oc1ccc(F)cc1)C(=O)NN` (stereo not shown), 18.6%; to `O=S(=O)(c1ccc(Cl)cc1)N1CCN(CCc2ccncc2)CC1`, -55.3%.
`COc1ccccc1NC(=O)CN1CCN(CC(=O)Nc2ccc3c(c2)OCO3)CC1`: the “hERG current change (%, negative = inhibition) at 10uM” value is recorded as -72%.
As to `CCOC(=O)C1(C)NC(c2ccco2)C2C(=O)N(c3ccc(C)cc3)C(=O)C21` (stereo not shown), the “hERG current change (%, negative = inhibition) at 10uM” value is given as 11.3%.
Then `COc1ccc(CCC(=O)N2CCN(S(=O)(=O)c3ccc(OC)cc3)CC2)cc1`, with -8.45%; and `N=c1c2c3c(sc2ncn1CCN1CCOCC1)CCCC3`, with -16.9%; and `COc1ccccc1Nc1nc(N)nc(CN2CCN(Cc3ccc4c(c3)OCO4)CC2)n1`, with -78.1%.
`C=CCNC(=O)C1CC2Cn3c(nc4cc(Cl)c(Cl)cc43)C2N1C` (stereo not shown): the “hERG current change (%, negative = inhibition) at 10uM” value was -35.4%.
With `COc1ccc(CNC(=O)C(C)Sc2nc3ccccc3c(=O)n2CCCN2CCOCC2)cc1` (stereo not shown), the “hERG current change (%, negative = inhibition) at 10uM” value is on record as -84.9%.
With `Cc1cc(SCC(=O)NN=C2CCN(C(C)C)CC2)c(C)cc1Br`, the “hERG current change (%, negative = inhibition) at 10uM” value is reported as -69.4%.
Turning to `COc1ccc(OC)c(CN2CCN(C(=O)CNC(=O)c3cc(C)cc(C)c3)CC2)c1`, the “hERG current change (%, negative = inhibition) at 10uM” value stood at -42.7%.
Turning to `Cl.N=c1n(CCN2CCCC2)c2ccccc2n1CC(O)c1ccco1` (stereo not shown), the “hERG current change (%, negative = inhibition) at 10uM” value is -34%.
As for `COc1ccc(N(C(=O)Cn2nnc(-c3ccc(F)cc3)n2)C(C)C(=O)NC2CCCC2)cc1` (stereo not shown), the “hERG current change (%, negative = inhibition) at 10uM” value is recorded as -22%.
As to `COc1ccccc1C(=O)Nc1ccnn1C1CCN(C(=O)c2ccoc2)CC1`, the “hERG current change (%, negative = inhibition) at 10uM” value turned out to be -47.4%.
In the case of `O=C(c1ccc(-c2cccc(C(F)(F)F)c2)o1)N1CCCCCCC1`, the “hERG current change (%, negative = inhibition) at 10uM” value amounted to -3.68%.
With `O=C(CSc1nc(Nc2ccccc2)nc(N2CCOCC2)n1)NC1CCCCC1`, the “hERG current change (%, negative = inhibition) at 10uM” value was -3.3%.
In the case of `O=C(c1cccc2ccccc12)N1CCN(c2ccccc2F)CC1`, the “hERG current change (%, negative = inhibition) at 10uM” value was determined as -9.72%.
Then `COC(=O)CCC(=O)NNC(=O)CCC(=O)Nc1cccc(Cl)c1C`, with 6.61%; and `O=C(C1CCN(c2ncnc3c2nc2n3CCCCC2)CC1)N1CCN(c2ccc(F)cc2)CC1`, with -51.5%.
On to `CCOc1cccc(C(=O)Nc2ccc3oc(-c4cccnc4)nc3c2)c1`, for which the “hERG current change (%, negative = inhibition) at 10uM” value is -9.4%.
Turning to `CCOc1ccc(-c2noc(CCC(=O)O)n2)cc1`, the “hERG current change (%, negative = inhibition) at 10uM” value is -1.59%.
For `Cc1ccc(S(=O)(=O)N(C)c2ccc(OCC(=O)Nc3nc(-c4ccccc4)cs3)cc2)cc1`, the “hERG current change (%, negative = inhibition) at 10uM” value is given as 14.3%.
Then `CC(C)C(OC(=O)CN1C(=O)c2ccccc2C1=O)C(=O)NC1CCCC1` (stereo not shown), with 18.7%; and `COC(=O)CSc1nc(NC(C)=O)nc(C)c1Br`, with 9.72%; and `Cc1sc2ncnc(SCC(=O)N3CCN(C(=O)c4ccco4)CC3)c2c1C`, with -70.1%.
For the compound `CC1CC(C)CN(C(=O)CCC(=O)Nc2nnc(C3CCCCC3)s2)C1` (stereo not shown), the “hERG current change (%, negative = inhibition) at 10uM” value was 14.2%.
Consider `COc1ccc2oc(C(=O)NCc3ccccc3CN3CCCC3)c(C)c2c1`, for which the “hERG current change (%, negative = inhibition) at 10uM” value is -66.1%.
As for `O=C(CN1CCCCCC1)Nc1ccc(S(=O)(=O)N2CCCCC2)cc1`, the “hERG current change (%, negative = inhibition) at 10uM” value was -38.7%.
Regarding `CC(C)(C)c1ccc(C(=O)Nc2cccc3ncccc23)cc1`, the “hERG current change (%, negative = inhibition) at 10uM” value is listed as -2.82%.
With `CC(C)C(=O)Nc1ccc(N2CCN(C)CC2)c(F)c1`, the “hERG current change (%, negative = inhibition) at 10uM” value was 14.2%.
Take `Cc1cccn2c(=O)c3cc(S(=O)(=O)c4ccccc4)c(=N)n(CC4CCCO4)c3nc12` (stereo not shown): the “hERG current change (%, negative = inhibition) at 10uM” value was -15.3%.
To `CCOC(=O)C1=C(C)N(CC(C)C)C(=O)/C1=C\c1ccc(OCC(=O)Nc2ccccc2)cc1` belongs -9.9%; to `CCc1nnc(NC(=O)c2ccc3c(c2)C(=O)N(C(C)(C)C)C3=O)s1`, 7.02%.
On to `COc1ccc(CN2CCN(C(=O)CCC(=O)Nc3nnc(CC(C)C)s3)CC2)cc1F`, for which the “hERG current change (%, negative = inhibition) at 10uM” value is reported as -17.9%.
To `CC(C(=O)Nc1cc([N+](=O)[O-])ccc1Cl)N1CCN(c2ccccc2)CC1` (stereo not shown) belongs 12.3%; to `COc1ccc(OC)c(CNCCc2ccc(OC)c(OC)c2)c1.O=C(O)C(=O)O`, 5.38%.
For the compound `COc1cccc(CNC(=O)c2ccc(CS(=O)(=O)Cc3ccc(C)cc3)o2)c1`, the “hERG current change (%, negative = inhibition) at 10uM” value is on record as -12.8%.
Regarding `CN(C)c1ccc(C(CNC(=O)Cc2cccc3ccccc23)N(C)C)cc1` (stereo not shown), the “hERG current change (%, negative = inhibition) at 10uM” value is given as -32.8%.
`CC(=O)NCCCC(=O)NN1C(=S)N(Cc2ccccc2)C(=O)C1CC(=O)Nc1cccc(C)c1` (stereo not shown): the “hERG current change (%, negative = inhibition) at 10uM” value was 8.8%.
In the case of `O=C(COC(=O)c1ccccc1F)Nc1cc(S(=O)(=O)N2CCOCC2)ccc1N1CCCC1`, the “hERG current change (%, negative = inhibition) at 10uM” value stood at -13.5%.
To `NC(=O)c1c(NC(=O)c2cccnc2)sc2c1CCCC2` belongs 17.5%.
Take `CCOC(=O)c1cnc2ccc(Cl)cc2c1NCCN(C)C`: the “hERG current change (%, negative = inhibition) at 10uM” value is -22.8%.
For `Cc1ccsc1-c1nc(CN(C)C(C2CC2)C2CC2)c(C)o1`, the “hERG current change (%, negative = inhibition) at 10uM” value is on record as -76%.
To `COC(=O)c1cc(Cl)nc2ccccc12` belongs -7.89%.
